Screening data as filed in PubChem.
GDH-TPI counter-1: GDH-TPI coupling enzyme inhibitors, primary screen, artefact control for M. tuberculosis FBA inhibitor project, biochemical, absorbance, full deck | GDH-TPI coupled enzyme counterscreen, NADH absorbance | inhibition, % at 4.8 µM | hit rate 1.2% among 360,000 | AID 588335, 2011; in the data active = inhibition above about 30%
FadD28 binding: inhibitors of FadD28 bisubstrate probe binding, primary screen, biochemical, fluorescence polarization, single point. Mycobacterium tuberculosis FadD28 fatty-acid-AMP ligase. inhibition, % at 12.5 µM. hit rate 0.22% among 360,000; in the data active = inhibition above about 8.5%, passing the limit was not always enough
BioA inh: M. tuberculosis BioA enzyme inhibitors, primary screen, biochemical, plate reader, single point, HTS. hit rate 0.096% among 360,000. inhibition, % at 9.99 µM. purified M. tuberculosis BioA enzyme. 7,8-diaminopelargonic acid synthase BioA (Mycobacterium tuberculosis). AID 602481, 2012; in the data active = inhibition above about 40%
Mtb FBA inh: Mtb FBA enzyme inhibitors, primary screen, biochemical, fluorescence, strain H37Rv | Fructose-bisphosphate aldolase (Mycobacterium tuberculosis (strain ATCC 25618 / H37Rv)), … | purified M. tuberculosis FBA, fluorescence read-out | inhibition, % at 1 µM | hit rate 2.3% among 360,000 | AID 588726, 2011
Target sequence (P9WQA3 whole entry, looked up): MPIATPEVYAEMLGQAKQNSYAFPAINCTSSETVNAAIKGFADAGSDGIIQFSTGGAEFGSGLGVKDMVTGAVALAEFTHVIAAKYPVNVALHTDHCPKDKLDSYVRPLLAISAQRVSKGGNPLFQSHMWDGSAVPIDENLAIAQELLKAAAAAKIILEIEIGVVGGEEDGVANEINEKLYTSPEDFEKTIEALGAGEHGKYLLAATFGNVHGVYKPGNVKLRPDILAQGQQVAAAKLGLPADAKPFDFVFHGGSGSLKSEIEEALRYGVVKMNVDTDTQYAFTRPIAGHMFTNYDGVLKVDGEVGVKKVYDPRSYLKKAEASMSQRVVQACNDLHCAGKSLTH
Rv3671c inh: Rv3671c serine protease inhibitors, primary screen, biochemical, fluorescence polarization, M. tuberculosis H37Rv; P9WHR9; hit rate 0.048% among 320,000; inhibition, % at 5.96 µM; AID 2606, 2010; in the data active = inhibition above about 38%;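 also: extracellular domain of Rv3671c used as enzyme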
Mtb FBA confirm: M. tuberculosis aldolase blockers, biochemical, fluorescence, strain H37Rv, confirmation; purified M. tuberculosis FBA, fluorescence read-out; hit rate 78% among 5,600; shares compounds with Mtb FBA inh; inhibition, % at 1 µM
GDH-TPI counter-2: GDH-TPI coupling enzyme inhibitors, artefact control for M. tuberculosis FBA inhibitor project, biochemical, fluorescence, high throughput; shares compounds with Mtb FBA inh; hit rate 81% among 5,600; inhibition, % at 1 µM; GDH-TPI coupled enzyme counterscreen; in the data active = inhibition above about 10%
A number is an active result; – = inactive; · = no result shown; + = active, no number. Rows were chosen to be rich in hits. Some 3% of all compounds tested hit in one or more screens of this group. Rule as the data show it, unless noted: active = inhibition above about 27%; inactive = the rest.

SMILES	GDH-TPI counter-1	FadD28 binding	BioA inh	Mtb FBA inh	Rv3671c inh	Mtb FBA confirm	GDH-TPI counter-2
Cc1cc(=O)oc2c(C)c(OC3CCCCC3=O)ccc12 (stereo unspecified)	–	–	·	39	–	+	192
COc1ccc(-c2c(NC(=O)C(C)C)n(C)c3ccccc3c2=O)cc1	–	–	–	37	–	+	+
Cc1ccc(Oc2ncc(CN3CCOCC3)s2)cc1	–	–	–	38.4	–	49.6	44.3
CCC(C)Sc1cc(-c2nc3ccccn3c2NC2CCCCC2)ccc1OC (stereo unspecified)	–	–	–	34	–	87	78
Cc1cccc2cc(C#N)c(N3CCN(C)CC3)nc12	–	–	–	–	–	·	·
O=C(Nc1ccc(F)cc1)N1[C@@H]2CNc3ccccc3[C@@H]2[C@@H]1CO	·	·	–	·	·	·	·
CC(C)c1nc2oc3c(NCCO)ncnc3c2c2c1COC(C)(C)C2	–	–	–	87.6	–	129.1	99.4
O=C(C[C@H]1CC[C@@H]2[C@H](COC[C@@H](O)CN2Cc2cccc(F)c2)O1)NCc1ccncc1	·	·	–	·	·	·	·
Cc1cc(=O)oc2cc(NC(=O)Cc3ccccc3)ccc12	–	–	·	80	–	+	185
CCOC(=O)c1cnc2cc3c(cn2c1=O)CCCC3	–	–	–	93.8	–	+	+
COc1ccc(-c2c(C)oc3c(CN4CCN(C)CC4)c(O)ccc3c2=O)cc1	–	–	–	102	–	63	40
Cc1oc2ccccc2c1-c1cn2c(n1)SCC2	–	–	–	102	–	52	41
CO[C@H]1CC[C@@H]2CCOc3c(C#N)cccc3C(=O)N(C)[C@H](C)C(=O)N(C)C[C@H]1O2	·	·	–	·	·	·	·
O=C(CN1CCCC1)Nc1c2c(nc3ccccc13)N(Cc1ccccc1)CC2	–	–	–	31	–	46	34
O=C(Nc1nc2ccccc2n1CCOc1ccc(Cl)cc1)c1ccco1	–	–	–	–	–	·	·
CCCc1cn(CC[C@H]2CC[C@@H](NC(=O)Nc3ccc4c(c3)OCO4)[C@@H](CO)O2)nn1	·	·	–	·	·	·	·
C[C@@H]1CN([C@@H](C)CO)C(=O)c2cc(C#CC3CCCC3)cnc2O[C@@H]1CN(C)Cc1ccncc1	·	·	–	·	·	·	·
CCC(=O)Nc1ccc2c(c1)C(=O)N(C)C[C@H](OC)[C@@H](C)CN(C(=O)c1ccccn1)[C@@H](C)CO2	·	·	–	·	·	·	·
N#C/C(=C\c1ccc2c(c1)OCO2)C(N)=S	–	–	–	–	–	·	·
COc1cc2[nH]c(-c3cccc(F)c3)cc(=O)c2cc1OC	–	–	–	28	–	82	64
C[C@H](CO)N1C[C@H](C)[C@@H](CN(C)Cc2ccc(C(=O)O)cc2)Oc2ccc(NC(=O)Cc3ccccc3)cc2CC1=O	·	·	–	·	·	·	·
CCN1CCCC1Cn1cnc2c([nH]c3ccc(C)cc32)c1=O (stereo unspecified)	–	–	–	37.2	–	59.5	37.3
COc1ccc(CN(C)C[C@H]2Oc3c(NS(=O)(=O)c4cccs4)cccc3C(=O)N([C@@H](C)CO)C[C@@H]2C)cc1	·	·	–	·	·	·	·
O=c1c2c(-c3ccccc3)csc2nc2c3ccccc3c(NCCN3CCOCC3)nn12	–	–	·	29	·	94	66
O=C(C[C@@H]1CC[C@@H](NC(=O)C2CC2)[C@H](CO)O1)NC1CCC1	·	·	–	·	·	·	·
COC(=O)c1ccccc1NC1CC(=O)N(c2c(C)cccc2C)C1=O (stereo unspecified)	–	–	·	89.2	–	+	+
